Assay outcomes (PubChem BioAssay)
BJeLR viability = lowers viability of BJeLR cells. BJeLR fibroblasts viability, CellTiterGlo ATP luminescence, 48 h; HRASV12, hTERT and SV40 LT/ST transformed. viability loss activity score, % (test concentration not listed). hit rate 0.64% among 30,000; in the data active = viability loss activity score above about 50%;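 note: higher score means fewer live cells and less ATP luminescence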
MITF inh = inhibitors of MITF. TRPM1 promoter luciferase, luminescence, 24 h. inhibition, % (no concentration beside the values). hit rate 0.28% among 37,000. AID 2240; in the data active = inhibition above about 85%;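 note: human melanocyte line stably carrying TRPM1 promoter luciferase reporter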
YB-1 expression = YB-1 expression inhibition; U2OS, qRT-PCR YB-1 vs CDIP delta delta Cp, 16 h; active compounds read high; zero = DMSO, each unit about twofold; delta delta Cp (YB-1 minus CDIP) (no concentration beside the values); hit rate 0.37% among 30,000;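 active = delta delta Cp rounded down to an integer at or above 3, about 3 SD of DMSO wells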;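 note: higher means less YB-1 transcript or more CDIP transcript relative to DMSO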
U2OS ROS induce = cancer cell ROS induction. U2OS ROS induction, H2DCF-DA fluorescence. ROS induction (% of piperlongumine), % at 10 µM. hit rate 2% among 46,000; in the data active = ROS induction above about 79%, passing the limit was not always enough
Numbers stand for hits; n = inactive; x = no result shown. Most compounds without a hit are left out; they make up all but 2.5% or so of the library.

SMILES	BJeLR viability	MITF inh	YB-1 expression	U2OS ROS induce
COc1ccccc1NC(=O)[C@H](Cc1ccccc1)N1Cc2ccccc2C1=O	n	x	x	x
Cc1oc2c(c1C(=O)NCCc1ccccc1)C(=O)c1ccccc1C2=O	n	n	n	n
CC1=CC2=NC(=O)/C(=C\c3ccco3)C(=N)N2O1	n	x	x	x
COc1ccc(S(=O)(=O)N(C)C[C@H]2Oc3ccc(NS(=O)(=O)c4c(C)noc4C)cc3CC(=O)N([C@H](C)CO)C[C@H]2C)cc1	x	n	n	n
COc1ccc(S(=O)(=O)Nc2ccc3c(c2)CC(=O)N([C@@H](C)CO)C[C@@H](C)[C@@H](CN(C)C(=O)Nc2ccc4c(c2)OCO4)O3)cc1	x	n	n	80.5
O=C(/C=C/c1ccco1)N(Cc1cccs1)C1CCS(=O)(=O)C1 (stereo not given)	n	x	x	x
C=C1C(=O)O[C@H]2C1[C@H](OC(=O)/C(C)=C/CO)C/C(C)=C\CC[C@@]1(C)OC21 (stereo not given in full)	n	n	n	n
C[C@@H]1CN([C@H](C)CO)C(=O)c2cc(NC(=O)Cc3cn(C)c4ccccc34)ccc2O[C@H]1CN(C)Cc1ccc2c(c1)OCO2	n	n	n	n
CCOC(=O)c1cnc2cc(C(F)(F)F)ccc2c1N(C)Cc1ccccc1	n	n	n	n
O=C(O)CSc1c[nH]c2ccccc12	x	n	x	x
CCc1nnc(NC(=O)Cc2coc3ccc(C)cc23)s1	n	x	x	n
C[C@@H]1CN([C@@H](C)CO)C(=O)c2cc(NC(=O)Nc3ccc(C(F)(F)F)cc3)ccc2O[C@H]1CN(C)C(=O)Nc1ccc(F)cc1	n	n	n	n
COc1ccc(S(=O)(=O)Nc2ccc3c(c2)CC(=O)N([C@H](C)CO)C[C@@H](C)[C@H](CN(C)CC2CC2)O3)cc1	x	n	3.18	n
CCOC(=O)c1nn(-c2ccccc2)c(C#N)c1NC(=O)c1nn(CC)cc1Br	n	n	n	166.0
Cc1nc2ccccc2c2oc(C(=O)N3CCC(C)CC3)cc12	n	x	x	x
CC(C)NC(=O)Nc1ccc2c(c1)CC(=O)N([C@@H](C)CO)C[C@H](C)[C@H](CN(C)C(=O)Nc1ccc(F)cc1)O2	x	n	n	111.2
C[C@H]1CN([C@@H](C)CO)C(=O)c2cccc(NC(=O)Nc3ccc4c(c3)OCO4)c2O[C@@H]1CN(C)Cc1ccc(-c2ccccc2)cc1	n	n	n	n
Cc1cccc(-c2nnc(SCC(=O)Nc3ccccc3F)o2)c1	x	88.2	x	n
C[C@H](CO)N1C[C@H](C)[C@H](CN(C)Cc2ccc(Cl)c(Cl)c2)Oc2ccc(NS(=O)(=O)c3cn(C)cn3)cc2CC1=O	x	n	13	n
CN(C)CCCn1cc(C2=C(c3c[nH]c4ccccc34)C(=O)NC2=O)c2ccccc21	n	n	n	81.0
O=C(c1ccc(Br)cc1)N1Cc2ccccc2NC1=S	n	n	n	n
Cc1ccccc1OCCn1c(SCc2nc3ccccc3[nH]2)nc2ccccc21	n	x	x	x
CCOC(=O)CN1C(=O)S/C(=C/c2ccc3c(c2)n(C)c(=O)n3C)C1=O	n	x	x	n
CCN(Cc1ccccc1)C(=O)c1oc(=O)c2ccccc2c1-c1ccc(C)cc1	n	x	x	x
CN(C)CCNC(=O)c1cc2c(s1)-c1ccc(Cl)cc1SC2	123.3	x	x	n
SMILES	BJeLR viability	MITF inh	YB-1 expression	U2OS ROS induce
Clc1ccc(CSc2nc3ccccc3s2)cc1	n	x	x	x
C[C@H]1CN([C@@H](C)CO)C(=O)c2cccc(NC(=O)Nc3ccccc3)c2O[C@@H]1CN(C)Cc1ccc(Cl)c(Cl)c1	n	n	n	89.1
C[C@@H]1CN([C@H](C)CO)C(=O)c2cc(NC(=O)C3CC3)ccc2O[C@@H]1CN(C)C(=O)Nc1ccc(C(F)(F)F)cc1	n	n	n	n
CCOC(=O)c1nnn2c1nc(Sc1nc3ccccc3o1)c1ccccc12	n	n	n	108.0
C[C@H](CO)N1C[C@H](C)[C@@H](CN(C)Cc2ccc(-c3ccccc3)cc2)Oc2ccc(NC(=O)Cc3cn(C)c4ccccc34)cc2C1=O	n	n	n	198.9
CCOC(=O)c1c(NC(=O)c2nn(CC)cc2Br)c(C#N)nn1-c1ccccc1	x	n	x	125.1
O=C(C1CCC(Cn2c(=S)[nH]c3ccccc3c2=O)CC1)N1CCN(c2ccc(Cl)cc2)CC1 (stereo not given)	n	x	x	n
CCC(Cc1ccccc1)NC(=O)c1c[nH]c2ccc(S(=O)(=O)N3CCC(C)CC3)cc2c1=O (stereo not given)	n	x	x	n
Cc1ccc(S(=O)(=O)CCSc2sc(C#N)c3c2C(=O)CC(C)(C)C3)cc1	n	n	n	124.8
Cc1oc2c(c1C(=O)N1CCC(C)CC1)C(=O)c1ccccc1C2=O	n	85.0	n	n
COc1ccc(C)cc1NC(=O)CSc1nnc(-c2ccc(C(C)(C)C)cc2)n1C	x	n	x	93.1
COC(=O)c1ccc([C@@H]2C=C(C(=O)N3CCN(Cc4ccc5c(c4)OCO5)CC3)O[C@H](OCc3ccc(CO)cc3)C2)cc1	x	x	n	99.8
COc1ccc(NC(=O)N(C)C[C@H]2Oc3ccc(NS(=O)(=O)c4ccc(OC)cc4)cc3CC(=O)N([C@H](C)CO)C[C@H]2C)cc1	x	n	n	81.4
CC(=O)Nc1nc(C)cc2c1c(=O)oc1ccccc12	n	x	x	x
Cc1ccc(S(=O)(=O)N(C)C[C@@H]2Oc3ccc(NC(=O)Nc4c(C)noc4C)cc3CC(=O)N([C@H](C)CO)C[C@H]2C)cc1	x	n	n	n
COCCN1C(=O)/C(=C/c2cn(CC(=O)OC)c3ccccc23)C(=O)N(c2ccccc2)C1=O	n	n	n	93.0
C[C@H](CO)N1C[C@H](C)[C@@H](CN(C)Cc2ccc3c(c2)OCO3)Oc2ccc(NC(=O)Cc3cn(C)c4ccccc34)cc2C1=O	n	n	n	116.6
C[C@H](CO)N1C[C@H](C)[C@@H](CN(C)C(=O)Nc2ccc(C(F)(F)F)cc2)Oc2ccc(NC(=O)C3CC3)cc2C1=O	x	n	3.34	n
c1ccc(-c2nn3c(-c4ccccc4)nnc3s2)cc1	n	x	x	x
Cc1nn2c(-c3ccc(NC(=O)c4ccccc4Cl)cc3)nnc2c2ccccc12	n	x	x	x
C[C@@H]1CN([C@@H](C)CO)C(=O)c2cccc(NC(=O)Nc3ccccc3)c2O[C@@H]1CN(C)Cc1ccc(Oc2ccccc2)cc1	n	n	n	86.8
Cc1ccc(-c2nn(-c3cccc(F)c3)c3c2cnc2cc(F)c(F)cc23)cc1	n	x	x	x
CCOC(=O)c1nnn2c1nc(Sc1nnc(-c3ccncc3)n1C)c1ccccc12	n	n	n	161.2
O=[N+]([O-])c1ccccc1-c1ccc(-c2nn3c(-c4ccccc4)nnc3s2)o1	x	n	x	174.0
COc1ccccc1C1CC(=O)NC(C)=C1C(=O)OC1CCCC1 (stereo not given)	n	x	x	x
O=C1NC(=Nc2cccc3ccccc23)SC1(CO)CO	n	x	x	n
